Data published in PubChem BioAssay AID743395 (Broad Institute, 2014).
Screen size: about 1,200 compounds; about 480 (40%) were called active. How the calls were made is not given here. The set was probably picked from earlier hits. Not all results are given here. Results with a measured potency or affinity are listed apart.

test: HepG2 cell cytotoxicity, dose response, cytotoxicity control, CellTiter-Glo luminescence, cherry-pick, set 2 (AID 743395); details: HepG2 viability, CellTiter-Glo ATP luminescence, 72 h; series mostly up to 26 µM

SMILES	outcome
CCC(=O)c1ccc(OCC(=O)OCC(=O)N2CCc3ccccc3C2)cc1	inactive
O=C(Cc1ccsc1)OCC(=O)c1ccccc1	inactive
CCN(CC)c1ccc2c(cc1=O)[C@@H](NC)CCc1cc(OC)c(OC)c(OC)c1-2	inactive
CN[C@H]1CCc2cc(OC)c(OC)c(OC)c2-c2ccc(N(C)CC(OC)OC)c(=O)cc21	inactive
COc1c(O[C@@H]2O[C@H](CO)[C@@H](O)[C@H](O)[C@H]2O)cc2c(c1OC)-c1ccc(SC)c(=O)cc1C(NC(C)=O)CC2 (some centres not stated)	inactive
CO[C@H]1CN(C)C(=O)c2cc(NC(C)=O)ccc2OC[C@H](C)N(C(=O)c2ccncc2)C[C@H]1C	inactive
CCOC(=O)CSC1=C(C#N)C(c2ccc(C)s2)CC(=O)N1 (configuration not stated)	inactive
CN(C(=O)c1ccccc1OC1CCN(S(C)(=O)=O)CC1)C1CCOC1 (configuration not stated)	inactive
COCCOC(=O)c1[nH]c2c(c1C)C(=O)CC(c1cccs1)C2 (configuration not stated)	inactive
Nc1ccn([C@H]2C[C@H](O)[C@@H](CO)O2)c(=O)n1	inactive
Nc1ccn([C@@H]2O[C@H](C(=O)NCC(F)(F)F)[C@@H](O)[C@H]2O)c(=O)n1	inactive
O=C1C=CN(C2OC(CO)C(O)C2O)C(=O)C1 (configuration not stated)	inactive
Cc1ccc(C(=O)OCC(=O)NCc2cc(C)c(O)c(C)c2)cc1S(=O)(=O)N1CCCCC1	inactive
CC(OC(=O)CCCC(=O)Nc1ccc(F)cc1)C(=O)c1ccccc1 (configuration not stated)	inactive
CC1Cc2ccccc2N1S(=O)(=O)c1cccc(C(=O)N2CCN(c3ncccn3)CC2)c1 (configuration not stated)	inactive
COc1ccccc1N1CCN(C(CNS(=O)(=O)c2cccs2)c2cccnc2)CC1 (configuration not stated)	inactive
CN(C[C@H](Cc1ccccc1)N(C[C@H](Cc1ccccc1)N(CCC(C)(C)C)N=O)N=O)N=O	inactive
O=C1c2cccc3c(O)ccc(c23)C(=O)N1c1ccc(Cl)cc1	inactive
N#CC1=C(N)OC2=C(CCc3ccccc32)C1c1ccccc1Cl (configuration not stated)	inactive
COc1nc(N)nc(NC(=O)c2cccs2)c1N=O	inactive
Cc1ccc(Cc2c(-c3ccc(C)cc3)nc3c(C)cc(Br)cn23)cc1	inactive
CC(C)(C)NC(=O)c1cccc2c1-c1ccccc1C2=O	inactive
CC1=C(C(=O)NC2CCCCC2C)C2(CCC(C)CC2)OC1=O (configuration not stated)	inactive
COc1ccc(C(C#N)CC(=O)c2ccc3c(c2)OCO3)cc1OC (configuration not stated)	inactive
Cc1cc(Br)cn2c(Cc3ccsc3)c(-c3ccc(F)cc3)nc12	inactive

SMILES	outcome
Cc1cccc(OCC(=O)NNC(=O)c2ccc3nc[nH]c3c2)c1	inactive
COc1ccc(C(=O)Nc2ccc(NC(=O)c3cccc(F)c3)cn2)cc1	inactive
COc1ccc(NC(=O)c2ccc(OCC3CCCO3)cc2)cc1OC (configuration not stated)	inactive
COc1ccc(C(=O)OCc2nc(N)nc(Nc3ccccc3C)n2)cc1OC	inactive
CC(OC(=O)c1ccc(Cl)nc1)C(=O)NC(C)(C)C (configuration not stated)	inactive
NS(=O)(=O)c1cc(C2(O)NC(=O)c3ccccc32)ccc1Cl (configuration not stated)	inactive
CCNC(=O)C[C@@H]1C=C[C@@H](NC(=O)NC2CCCCC2)[C@H](CO)O1	inactive
O=C(CSC1=NCCN1)Nc1cccc([N+](=O)[O-])c1	inactive
COc1ccc([C@@H]2[C@@H]3C(=O)N(C(C)(C)C)C(=O)[C@@H]3[C@]3(Cc4ccccc4)C(=O)N(c4ccc(C(F)(F)F)cc4)C(=O)N23)cc1	inactive
CCc1ccccc1N(C)S(=O)(=O)c1ccc(-c2cc(C)no2)s1	inactive
Cc1ccc(OCCC(=O)NNC(=O)c2ccc(Br)cc2)cc1	inactive
O=C(NCCCN1CCOCC1)c1sc2cc(Cl)ccc2c1Cl	inactive
CN(C)CCCN1c2ccccc2Sc2ccccc21	inactive
O=C(NCCCN1CCOCC1)c1cc(S(=O)(=O)N2CCOCC2)c(Cl)cc1Cl	inactive
COC(=O)C1CC23C=CCN4CCC5(c6ccccc6NC15C2C)C43 (configuration not stated)	inactive
COc1ccccc1NC(=O)C(=O)NCC(c1ccco1)N1CCc2ccccc21 (configuration not stated)	inactive
COc1ccc(C(=O)NCC(c2ccco2)N2CCc3ccccc32)cc1 (configuration not stated)	inactive
CCCc1nc(SC2CCCC2)c2c(=O)n(C)c(=O)n(C)c2n1	inactive
COc1cc(OC)cc(C(=O)N2CC(=O)Nc3ccccc32)c1	inactive
COc1ccc(NCC(=O)n2c(C)c(C)c3ccccc32)cc1	inactive
COc1ccc(/C=C2/CCCc3ccccc3C2=O)cc1	inactive
COC(=O)c1cn(C(=O)c2ccc(C)cc2C)c2ccccc12	inactive
O=C(NCc1cccnc1)c1cc(C2CCCCN2C(=O)CCCc2ccccc2)on1 (configuration not stated)	inactive
Cc1ccc(C)c(NC(=O)CCC(=O)N/N=C/c2cc([N+](=O)[O-])ccc2O)c1	inactive
CCCOCCOC(=O)c1[nH]c2c(c1C)C(=O)CC(c1cc(OC)ccc1OC)C2 (configuration not stated)	inactive

SMILES	outcome
COc1ccccc1/C=N/NC(=O)c1cc2c(OC)c(OC)ccc2[nH]1	inactive
CN(CC(=O)Nc1ccc(Cl)c(C(F)(F)F)c1)C(=O)CCN1C(=O)C2CCCCC2C1=O (configuration not stated)	inactive
CCOC(=O)c1nc(C)sc1-c1ccnn1S(=O)(=O)c1ccccc1C(F)(F)F	inactive
CC(=O)c1c(C)[nH]c(C(=O)OCC(=O)NCc2ccc(Cl)cc2)c1C	inactive
O=C1NCCc2c1[nH]c1ccc([N+](=O)[O-])cc21	inactive
O=C(CCNC(=O)c1ccco1)Nc1nc(-c2ccccc2)cs1	inactive
COc1cc(/C=C2\SC(=Nc3ccc(Cl)c(C(=O)O)c3)NC2=O)c(Br)c(Br)c1O	inactive
COc1ccc2c(c1)/C(=C/c1cc(OC)c(OC)c(OC)c1)C(=O)N2	inactive
Cc1nn(C2CCS(=O)(=O)C2)c2nc(C3CC3)cc(C(=O)Nc3cccc(C#N)c3)c12 (configuration not stated)	inactive
COc1ccc(C#Cc2ccc3c(c2)O[C@H](CN(C)C(=O)Nc2cccc(OC)c2)[C@H](C)CN([C@H](C)CO)S3(=O)=O)cc1	inactive
COc1ccc(NC(=O)C(=O)c2cn(CC(=O)N3CCCC3)c3ccccc23)cc1OC	inactive
COc1ccc(CNCC(=O)Nc2ccccc2-n2cccc2)cc1	inactive
CCCCNC(=O)c1onc(CSc2ccccc2C)c1C(=O)O	inactive
COc1cccc(C2=CC(c3ccccc3)n3nnnc3N2)c1 (configuration not stated)	inactive
CCOc1cc(N2CCOCC2)c(OCC)cc1NC(=O)CN1C(=O)NC2(CCCCC2)C1=O	inactive
COCCCN=C1NN=C(c2cc(C)n(Cc3ccccc3Cl)c2C)CS1	inactive
C[C@H]1CNC(=O)c2c(C(=O)Nc3ccc(CNC(=O)OC(C)(C)C)cc3)ncn21	inactive
C[C@@H]1CN([C@H](C)CO)S(=O)(=O)c2ccc(C#Cc3cccc(F)c3)cc2O[C@@H]1CN(C)C(=O)NC1CCCCC1	inactive
C[C@H]1CN([C@@H](C)CO)S(=O)(=O)c2ccc(C#Cc3cccc(F)c3)cc2O[C@H]1CN(C)C(=O)NC1CCCCC1	inactive
C[C@H](CO)N1C[C@H](C)[C@H](CN(C)C(=O)NC2CCCC2)Oc2cc(C#Cc3ccc(F)cc3)ccc2S1(=O)=O	inactive
C[C@H](CO)N1C[C@H](C)[C@H](CN(C)C(=O)NC2CCCCC2)Oc2cc(C#Cc3ccc(F)cc3)ccc2S1(=O)=O	inactive
CC(=O)N(C)C[C@@H]1Oc2cc(C#Cc3ccc(F)cc3)ccc2S(=O)(=O)N([C@H](C)CO)C[C@@H]1C	inactive
C[C@H](CO)N1C[C@H](C)[C@@H](CN(C)C(=O)NC2CCCCC2)Oc2cc(C#Cc3ccc(F)cc3)ccc2S1(=O)=O	inactive
Cc1cccc2c(N=Nc3ccc(S(=O)(=O)Nc4ccc(Cl)cc4)cc3[N+](=O)[O-])c(O)[nH]c12	inactive
Cc1ccc(-c2nc(CSCC(=O)Nc3cc(C)on3)c(C)o2)cc1	inactive

SMILES	outcome
COc1ccc(C#Cc2ccc3c(c2)O[C@@H](CN(C)C(=O)Nc2cccc(OC)c2)[C@H](C)CN([C@H](C)CO)S3(=O)=O)cc1	inactive
CO[C@@H]1CN(C)C(=O)c2cc(NC(=O)Nc3c(C)noc3C)ccc2OC[C@@H](C)N(C)C[C@@H]1C	inactive
Cc1cccc(OCCNC(=O)c2ccc(Cl)c(S(=O)(=O)NCc3cccnc3)c2)c1	inactive
Cc1ccc(S(=O)(=O)NCc2ccccc2)cc1C(=O)N1CC(C)CC(C)C1 (configuration not stated)	inactive
N=c1sccn1CC(=O)Nc1ccc(S(N)(=O)=O)cc1	inactive
COC(=O)C[C@@H]1CC[C@@H]2[C@H](COc3ccc(NC(=O)c4ccc(C(F)(F)F)cc4)cc3C(=O)N2C)O1	inactive
O=C(CN(Cc1ccccc1)S(=O)(=O)c1ccc(F)cc1)NCc1cccnc1	inactive
NS(=O)(=O)c1ccc(CNc2ccc3ccccc3n2)cc1	inactive
COC(=O)c1ccsc1NC(=O)c1ccccc1	inactive
CCN(C(=O)COC(=O)c1cc(-c2ccccc2)nc2c1c(C)nn2-c1ccc(C)cc1)C1CCS(=O)(=O)C1 (configuration not stated)	inactive
CC(C)c1ccc(CN2CCN(S(=O)(=O)c3ccc(Cl)s3)CC2)cc1	inactive
Cc1cc(C)cc(C(=O)NCC(=O)OCc2cc([N+](=O)[O-])cc3c2OCOC3)c1	inactive
CCN(CC)C(=S)SSC(=S)N(CC)CC	inactive
Cc1cc2c(cc(C(=O)OC(C)C(=O)NCc3ccc(F)cc3)n2C)o1 (configuration not stated)	inactive
CCN(CC)CCn1c2c(c(SCC(=O)Nc3ccc(F)c(F)c3)nc1=O)CCC2	inactive
COc1cc(C(=O)OCCc2cc3ccccc3c(=O)o2)cc(OC)c1OC	inactive
O=C1c2ccccc2C(=O)N1Cc1cnc(N2CCN(c3ccccc3)CC2)s1	inactive
CCOC(=O)c1cnc(COc2ccc(OC)cc2)[nH]c1=O	inactive
S=C(NCCc1ccccc1)Nc1nccs1	inactive
COc1ccc(NS(=O)(=O)c2cc(NC(=O)Cc3c(F)cccc3Cl)ccc2OC)cc1	inactive
CC1CN(S(=O)(=O)c2ccc(C(=O)N3CCc4ccccc43)cc2)CC(C)O1 (configuration not stated)	inactive
O=S(=O)(c1ccc(Br)cc1)N1CCCc2ccccc21	inactive
